From PubChem BioAssay (Tox21) come the findings set out here.

Inconclusive results are not listed. A call without a number means that no potency is given here. Values without a mark were called inactive. Active and inactive are the calls of the source. Calls come from the whole dose curve; as a rule, active = well fitted cell-killing curve with a large enough effect in the repeat runs; inconclusive = weak or mixed curves, or effect the other way; inactive = flat fitted curve, though single readings scatter.

The first assay can be described thus: cAMP Responsive Elements (CRE) small molecule antagonists, cell-based qHTS assay: qHTS cell viability counter screen (AID 2060913). Note: nearly all actives have a fitted effect of over 40% in size. Particulars: CRE-bla HEK293T viability, CellTiter-Glo luminescence, 5 h; series mostly up to 92.4 µM. The method, boiled down:
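CRE-bla HEK293T cells (2,000/well, 18 h) given compound plus NKH477 0.25 uM final for 3 h at 37C; viability counter-screen by CellTiter-Glo luminescence in same wells after 30 min.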
In the case of `COc1ccc(C(=O)Nc2ccccc2)cc1[N+](=O)[O-]`, the Potency entry was “inactive”.
Still for that read-out and setting: the entry for `CN1C(=O)CC[C@H]1c1cccnc1` is “inactive”; for `NC(=O)c1c(Cl)cccc1Cl` it is “inactive”.
For the compound `CC(=O)OC(C)C`, the Potency entry is “inactive”.
Still for that read-out and setting: the same measure for `Cc1ccccc1N=O`: “inactive”.
The same measure, in the same setting: the same measure for `CC(C)COC(=O)/C=C/c1ccccc1`: “inactive”.
`CCOC(=O)C(=O)c1csc(NC=O)n1`: the Potency entry is “inactive”.
Consider `CCCCCCCCC(C)=O`, for which the Potency result was “inactive”.
Consider `CCCCN(CCCC)C(=S)SSC(=S)N(CCCC)CCCC`, for which the Potency result was “inactive”.
As to `Cc1oncc1C(=O)Nc1ccc(C(F)(F)F)cc1`, the Potency entry is “inactive”.
On to `Oc1ccc(OCc2ccccc2)cc1`, for which the Potency entry is “inactive”.
For the compound `C=CCc1cc(OC)c(O)c(C(=O)NCCO)c1`, the Potency entry is “inactive”.
On to `O=C1CC[C@@H](C(=O)O)N1`, for which the Potency entry was “inactive”.
On the same count and under the same terms, the same measure for `CC(C)=NNC(N)=S`: “inactive”.
In the case of `O=S(=O)(O)c1cc(S(=O)(=O)O)c2ccc3c(S(=O)(=O)O)cc(S(=O)(=O)O)c4ccc1c2c43`, the viability change, negative = cytotoxic is 3.35% [at 18.9 µM].
On to `Clc1ccc2c(c1)Nc1ccccc1S2`, for which the Potency entry was “inactive”.
Same read-out and setting: the entry for `FC(F)(F)c1ccc(Cl)c(Cl)c1` is “inactive”; for `CC(C)(c1ccccc1)c1ccccc1` it is “inactive”.
Regarding `S=C(SSSSSSC(=S)N1CCCCC1)N1CCCCC1`, the viability change, negative = cytotoxic was 6.65% [at 18.9 µM].
Regarding `O=S1(=O)CCCO1`, the Potency entry is “inactive”.
Consider `CC(C)(C)C(O)/C=C/c1ccc2c(c1)OCO2` (stereo not given), for which the Potency result is “inactive”.
Turning to `Cc1ncc([N+](=O)[O-])n1CC(O)CCl` (stereo not given), the Potency entry is “inactive”.
In the case of `O=C(C(=O)c1ccc(Br)cc1)c1ccc(Br)cc1`, the viability change, negative = cytotoxic was -3.96% [at 18.9 µM].
Regarding `CCN(Cc1cccnc1)C(=O)c1cccc(Cl)c1[C@]1(C)C(=O)N(Cc2ccc(OC)cc2OC)c2ccc(Cl)cc21`, the Potency entry was “inactive”.
Same read-out and setting: the same measure for `CC(=O)Nc1ccc(S(=O)(=O)Nc2cc(C)on2)cc1`: “inactive”; for `CC(C(=O)O)c1ccc(/C=C2\CCCCC2=O)cc1` (stereo not given): “inactive”; for `FC(F)OC(Cl)C(F)(F)F` (stereo not given): “inactive”.
The same measure, in the same setting: the same measure for `C[Si](C)(C)O[Si](C)(C)C`: “inactive”; for `C=C(C)C(=O)OCCCCCC`: “inactive”.
Still for that read-out and setting: the entry for `CCCCCCCCOc1ccccc1C(=O)Nc1ccc(C(=O)OCC[N+](C)(CC)CC)cc1` is “inactive”; for `CC/C=C1/OC(=O)c2ccccc21` it is “inactive”; for `C=C(C)C(=O)OC(C)C` it is “inactive”.
For `CCOc1ccc(NC(=O)CC(C)=O)cc1`, the Potency result is “inactive”.
The same measure, in the same setting: the entry for `CNC1(C)C2CCC(C2)C1(C)C` (stereo not given) is “inactive”; for `CCCCCCCCCI` it is “inactive”.
Still for that read-out and setting: the same measure for `CNCCCC12CCC(c3ccccc31)c1ccccc12`: “inactive”; for `CC(C)C(C)(C)C(C)(C)C(C)(C)S`: “inactive”.
Still for that read-out and setting: the same measure for `CCCO`: “inactive”.
For the compound `COC(=O)C(C)O` (stereo not given), the Potency result is “inactive”.
On the same count and under the same terms, the entry for `CCCCC(CC)COC(=O)CCCCC(=O)OCc1ccccc1` (stereo not given) is “inactive”.

A further assay is described as follows: cAMP Responsive Elements (CRE) small molecule agonists, cell-based qHTS assay: qHTS cell viability counter screen (AID 2060914). Note: nearly all actives have a fitted effect of over 50% in size. Particulars: CRE-bla HEK293T viability, CellTiter-Glo luminescence, 5 h; series mostly up to 92.4 µM. The method, boiled down:
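Cytotoxicity was measured as ATP luminescence (CellTiter-Glo, 30 min at room temperature) in the same wells as the CRE-bla FRET read-out. HEK293T CRE-bla cells had 3 h compound exposure at 37C/5% CO2.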
For orientation: qHTS replaces the single test concentration by a dilution series.
As to `COc1ccc(C(=O)Nc2ccccc2)cc1[N+](=O)[O-]`, the Potency result was “inactive”.
As for `CN1C(=O)CC[C@H]1c1cccnc1`, the Potency result was “inactive”.
Same read-out and setting: the same measure for `NC(=O)c1c(Cl)cccc1Cl`: “inactive”; for `CC(=O)OC(C)C`: “inactive”.
In the case of `Cc1ccccc1N=O`, the Potency result was “inactive”.
For the compound `CC(C)COC(=O)/C=C/c1ccccc1`, the Potency result was “inactive”.
Still for that read-out and setting: the same measure for `CCOC(=O)C(=O)c1csc(NC=O)n1`: “inactive”; for `CCCCCCCCC(C)=O`: “inactive”.
Consider `CCCCN(CCCC)C(=S)SSC(=S)N(CCCC)CCCC`, for which the Potency result is “inactive”.
Turning to `Cc1oncc1C(=O)Nc1ccc(C(F)(F)F)cc1`, the Potency result was “inactive”.
Same read-out and setting: the same measure for `Oc1ccc(OCc2ccccc2)cc1`: “inactive”.
On the same count and under the same terms, the same measure for `C=CCc1cc(OC)c(O)c(C(=O)NCCO)c1`: “inactive”; for `O=C1CC[C@@H](C(=O)O)N1`: “inactive”; for `CC(C)=NNC(N)=S`: “inactive”.
Consider `O=S(=O)(O)c1cc(S(=O)(=O)O)c2ccc3c(S(=O)(=O)O)cc(S(=O)(=O)O)c4ccc1c2c43`, for which the activity change, negative = cytotoxicity was -11.7% [at 18.9 µM].
As to `Clc1ccc2c(c1)Nc1ccccc1S2`, the Potency result is “inactive”.
Turning to `FC(F)(F)c1ccc(Cl)c(Cl)c1`, the Potency entry was “inactive”.
The same measure, in the same setting: the same measure for `CC(C)(c1ccccc1)c1ccccc1`: “inactive”.
Regarding `S=C(SSSSSSC(=S)N1CCCCC1)N1CCCCC1`, the activity change, negative = cytotoxicity is -4.69% [at 18.9 µM].
As for `O=S1(=O)CCCO1`, the Potency result was “inactive”.
On the same count and under the same terms, the same measure for `CC(C)(C)C(O)/C=C/c1ccc2c(c1)OCO2` (stereo not given): “inactive”; for `Cc1ncc([N+](=O)[O-])n1CC(O)CCl` (stereo not given): “inactive”.
As to `O=C(C(=O)c1ccc(Br)cc1)c1ccc(Br)cc1`, the activity change, negative = cytotoxicity was -3.4% [at 18.9 µM].
Regarding `CCN(Cc1cccnc1)C(=O)c1cccc(Cl)c1[C@]1(C)C(=O)N(Cc2ccc(OC)cc2OC)c2ccc(Cl)cc21`, the Potency entry was “inactive”.
Still for that read-out and setting: the same measure for `CC(=O)Nc1ccc(S(=O)(=O)Nc2cc(C)on2)cc1`: “inactive”.
On the same count and under the same terms, the same measure for `CC(C(=O)O)c1ccc(/C=C2\CCCCC2=O)cc1` (stereo not given): “inactive”; for `FC(F)OC(Cl)C(F)(F)F` (stereo not given): “inactive”.
Regarding `C[Si](C)(C)O[Si](C)(C)C`, the Potency entry is “inactive”.
The same measure, in the same setting: the entry for `C=C(C)C(=O)OCCCCCC` is “inactive”.
Same read-out and setting: the entry for `CCCCCCCCOc1ccccc1C(=O)Nc1ccc(C(=O)OCC[N+](C)(CC)CC)cc1` is “inactive”; for `CC/C=C1/OC(=O)c2ccccc21` it is “inactive”.
Same read-out and setting: the same measure for `C=C(C)C(=O)OC(C)C`: “inactive”; for `CCOc1ccc(NC(=O)CC(C)=O)cc1`: “inactive”; for `CNC1(C)C2CCC(C2)C1(C)C` (stereo not given): “inactive”.
On to `CCCCCCCCCI`, for which the Potency entry is “inactive”.
In the case of `CNCCCC12CCC(c3ccccc31)c1ccccc12`, the Potency result was “inactive”.
Same read-out and setting: the entry for `CC(C)C(C)(C)C(C)(C)C(C)(C)S` is “inactive”.
Regarding `CCCO`, the Potency result was “inactive”.
`COC(=O)C(C)O` (stereo not given): the Potency entry was “inactive”.
Same read-out and setting: the entry for `CCCCC(CC)COC(=O)CCCCC(=O)OCc1ccccc1` (stereo not given) is “inactive”.
